# Shown are actives, neighbours in structure and some others; about 19% of the full set was active somewhere.
# Pf growth 96h – Primary qHTS for delayed death inhibitors of the malarial parasite plastid, 96 hour incubation; actives 6.9% (n = 320,000); P. falciparum luciferase reporter growth, 96 h; AID 504834, 2011; Potency, µM (doses to about 28.7 µM), inactives show at the top dose activity change, negative = inhibition, hits mostly inhibitors; note: potency is the fitted concentration of half-maximal effect; % is set by controls: 0 for no effect and ±100 for the full control effect
#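 P. falciparum expressing integrated firefly luciferase, in erythrocytes at 2% hematocrit, 0.05% parasitemia, incubated with compounds 96 h at 37 C, 5% CO2. Growth inhibition read as loss of luminescence; two-generation exposure targets delayed-death apicoplast inhibitors.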
# Cycloheximide cs – Cycloheximide Counterscreen for Small Molecule Inhibitors of Shiga Toxin; cell reporter, cycloheximide protein synthesis inhibition counterscreen; max response, %; actives 12% (n = 300,000); in the data active = max response mostly above about 13%, no sharp cut-off; inactive = mostly below about 14%; note: read at 38.3 µM for the half of the compounds with a filed dose; 0% is about no effect
# Lassa entry inh – qHTS for Inhibitors of binding or entry into cells for Lassa Virus; Lassa virus pseudotype entry inhibition, cell reporter; Potency, µM (doses to about 37.9 µM), for the others: at the highest dose activity change, negative = inhibition, actives largely listed as inhibitors; actives 1.2% (n = 300,000); AID 540256, 2011; calls by dose curve; tested in HEK293 cells; note: potency is the fitted concentration of half-maximal effect; % is set by controls: 0 for no effect and ±100 for the full control effect; nearly all actives have a fitted effect of over 50% in size
# Shiga inhibitor – A qHTS for Small Molecule Inhibitors of Shiga Toxin | inhibition, % at 38.7 µM | Vero cells, Shiga toxin protein synthesis inhibition reporter | actives 9.2% (n = 290,000); in the data active = inhibition mostly above about 28%, no sharp cut-off; inactive = mostly below about 43%; note: 0% is about no effect
# MARV entry inh – qHTS for inhibitors of binding or entry into cells for Marburg Virus; Marburg virus pseudotyped entry inhibition, cell reporter; Potency, µM (highest dose often 37.8 µM), inactives show top-dose activity change, negative = inhibition, most hits filed as inhibitors; actives 1.8% (n = 300,000); AID 540276, 2011; calls by dose curve; tested in HEK293 cells; note: potency is the fitted concentration of half-maximal effect; % is set by controls: 0 for no effect and ±100 for the full control effect
# Pf growth 48h – Primary qHTS for delayed death inhibitors of the malarial parasite plastid, 48 hour incubation. P. falciparum luciferase growth in erythrocytes, 48 h. actives 5.9% (n = 310,000). Potency, µM (titrated, usually from 28.7 µM), without a hit: top-dose activity change, negative = inhibition, hits mostly inhibitors; note: potency is the fitted concentration of half-maximal effect; % is set by controls: 0 for no effect and ±100 for the full control effect
#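 A one-generation exposure of luciferase-tagged malaria parasites in RPMI 1640/Albumax erythrocyte culture, 37 C and 5% CO2. Inhibition is inferred from decreased luminescence after adding detection reagent.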
# * hit, by the source's call; ? = inconclusive; nt = no result shown; ! = a repeat was not active; [ ] = another dose, or the depositor's remark. Unless noted, calls come from the whole dose curve; as a rule, active = well fitted inhibition curve with a large enough effect; inconclusive = small, poorly fitted or top-dose-only effect, or another doubt; inactive = no such curve, though single readings can be large or run the other way.
SMILES,Pf growth 96h,Cycloheximide cs,Lassa entry inh,Shiga inhibitor,MARV entry inh,Pf growth 48h
Nc1n[nH]c2c1C1(CCCCC1)Cc1ccccc1-2,?,6,3%,-7,-1%,-22%
COc1ccc(NC(=O)CCN2CCN(S(=O)(=O)c3cc(Cl)ccc3OC)CC2)cc1,?,-3,8%,-11,11%[46.1 µM],?
CC(C)(Sc1cc(C(C)(C)C)c(O)c(C(C)(C)C)c1)Sc1cc(C(C)(C)C)c(O)c(C(C)(C)C)c1,1µM*,-3,-7%,-7,-4%,7.2µM*
C=CCn1c(O)c(C(CC)=Nc2ccc(C(=O)O)cc2)c(=O)[nH]c1=O,17%,-1,12%,12,14%[46.1 µM],8%
Cc1nc2c(=O)n(C)c(=O)nc-2n(C)n1,-9%,-11,0.56µM*,-3,0.89µM*,0.33µM*
O=C(NCCCN1CCCC1=O)c1cccc(C(F)(F)F)c1,8.3µM*,-1,0%,-1,2%,3%
Cc1ccc(/C=N/c2sc3c(c2C#N)CCC3)s1,7.4µM*,55*,-14%,114*,?,71%
O=c1[nH]c(O)c(N=Nc2ccc(SC(F)F)cc2)c(=O)[nH]1,54%,20*,nt,36,nt,44%
Oc1c(I)cc(I)c2cccnc12,11µM*!,-3,-9%,12,3%,?
C#CCOCCOCCOCCNc1nc(N2CCN(C(=O)[C@H](CCCCN)n3cc(CC(C)O)nn3)CC2)nc(N2CCN(C(=O)[C@H](Cc3ccc(O)cc3)n3cc(CCO)nn3)CC2)n1 (stereo partly drawn),nt,nt,nt,nt,1%,nt
COc1ccc(N(C)S(=O)(=O)c2cccc(C(=O)Nc3cccc(C(=O)NC4CC4)c3)c2)cc1,15µM*,nt,?,nt,?,5.2µM*
Cc1nn(C)c(Oc2ccccc2)c1CCNS(=O)(=O)c1ccc(Cl)cc1,?,-2,-23%,16,-19%[46.1 µM],?
O=C(O)CCn1c2ccccc2c2nc3ccccc3nc21,-5%,19*,30%[46.1 µM],58*,?,111%
O=C(Nc1ccc(Cl)cc1)C1CC=CCC1C(=O)OCC(F)(F)C(F)F (stereo not drawn),-11%,1,-2%,0,0%,-10%
CC1CC2(CCCC2)Nc2ccc(F)cc21 (stereo not drawn),3%,-7,nt,26,nt,-6%
Cc1ccc(-c2noc(C(C)NC(=O)c3ccco3)n2)cc1 (stereo not drawn),nt,nt,18%[46.1 µM],nt,-26%[46.1 µM],nt
Clc1cccc(Cl)c1/C=N/Nc1c(Cl)cncc1Cl,2%,1,?,-3,?,0%
Cc1nnc(SCC(=O)N/N=C/c2cn(-c3ccccc3)nc2-c2ccccc2)n1-c1ccccc1,-7%,9,?,66,?,42%
O=C(COc1ccc(F)cc1)Nc1ccc2c(c1)OCCO2,3%,44*,nt,70*,nt,107%
O=C(CSc1ncn[nH]1)Nc1ccc(Br)cc1F,99%,25*,-2%,40,0%,54%
Nc1cc(-c2ccc(Cl)cc2)nn1S(=O)(=O)c1cccc2nsnc12,?,-6,nt,-13,nt,nt
Cc1ccc(CN2C(=O)C3CCCN3c3ccc(S(=O)(=O)N4CCOCC4)cc32)cc1 (stereo not drawn),1.7µM*,15,nt,-8,1%,4.7µM*
Cc1c(Cl)c(C(F)F)nn1CC(=O)NC1C(=O)N2C(C(=O)O)=C(CSc3nnnn3C)CSC12 (stereo not drawn),117%,-6,nt,12,nt,-1%
Cc1c(CN2CCN(CC(C)(C)C)C(CCO)C2)[nH]c2ccccc12 (stereo not drawn),?,-2,nt,-9,nt,?
Cc1ccc(-n2nc3c(Cl)nnc(C)c3c2C)cc1,0.33µM*,-5,-2%,15,-2%,0.41µM*
SMILES,Pf growth 96h,Cycloheximide cs,Lassa entry inh,Shiga inhibitor,MARV entry inh,Pf growth 48h
COC(=O)c1ccc(CSc2nc3c(cnn3-c3ccc(C)cc3)c(=O)[nH]2)o1,0%,-4,-16%,-4,-7%,15%
CCc1ccc(-c2cc(C(=O)N/N=C/c3c[nH]c4ccccc34)[nH]n2)cc1,13%,35*,?,106*,?,28%
C/C(=N/Nc1ccccc1[N+](=O)[O-])c1ccc(C)c([N+](=O)[O-])c1,36%,16*,nt,-6,nt,?
Cc1nc(N2CCC3(CC2)OCCO3)c2nnn(Cc3ccccc3F)c2n1,-14%,43*,0%,57*,18%,nt
CCOc1c(O)ccc(/C=C2\SC(=S)NC2=O)c1[N+](=O)[O-],?,14,?,13,1%[46.1 µM],4%
O=C(Oc1ccc2c(c1)OCC2=O)c1ccc(Cl)cc1,42%,22,2%[46.1 µM],50*,-1%[46.1 µM],?
Cc1ccccc1OCc1nnc(SCC(=O)O)n1-c1ccccc1,-8%,1,nt,nt,nt,-5%
O=C(NCCN1CCCC1)c1ccc(Cn2c(=S)[nH]c3ccc(Br)cc3c2=O)cc1,52%,-1,6%,-15,?,?
O=C(NCc1cc(C(F)(F)F)cc(C(F)(F)F)c1)C12CN(Cc3ccccc3)CC1C(c1cccc([N+](=O)[O-])c1)=NO2 (stereo not drawn),?,11,nt,-7,nt,13µM*
C/C(CCc1ccc2c(c1)OCO2)=N\NC(=O)c1ccccc1Br,15%,9,-3%[46.1 µM],44,-9%[46.1 µM],12%
CN(C)CCN(C(=O)c1ccc(C(=O)c2ccccc2)cc1)c1nc2cc3c(cc2s1)OCO3,12%,10*,-5%,21,?,13%
CC1(C(=O)NC2CCCCCCC2)CCC(=O)N1Cc1ccco1 (stereo not drawn),69%,2,-1%,-9,3%,-2%
CCC(=O)Nc1nc(C)c(-c2csc(Nc3ccc(C(=O)O)cc3)n2)s1,-47%,-1,-16%[46.1 µM],5,8%[46.1 µM],0%
Cn1c(N)c(C(=O)COC(=O)C2CCC(C(C)(C)C)CC2)c(=O)n(C)c1=O (stereo not drawn),nt,-1,?,32,-7%,13µM*
COc1ccc(NC(=O)c2ccc3c(c2)OCCO3)cc1OC,14%,22*,nt,62*,?,216%
C/C(=N/Nc1ccnc2cc(Cl)ccc12)c1ccc(O)cc1,0.29µM*,nt,nt,nt,nt,0.33µM*
Cc1nc2cc(NC(=O)NCCC3=CCCCC3)ccc2o1,-14%,19*,10%,57*,5%,87%
O=C(CSc1nc2cc(C(F)(F)F)ccc2n1Cc1ccccc1)NC1CCS(=O)(=O)C1 (stereo not drawn),12µM*,-3,?,-2,?,?
COc1ccc(Cl)cc1NC(=O)CCS(=O)(=O)c1nc(-c2cccs2)cc(C(F)(F)F)n1,nt,nt,?,nt,18%[46.1 µM],nt
